Assay results from PubChem BioAssay (NCATS).
Records with an inconclusive call do not appear. Calls of active or inactive are those of the source. Calls come from the whole dose curve; as a rule, active = well fitted inhibition curve with a large enough effect; inconclusive = small, poorly fitted or top-dose-only effect; inactive = flat fitted curve, though single readings scatter.

Tests used:
Test in all cases: qHTS profiling for inhibitors of Plasmodium falciparum proliferation (AID 504749); note: nearly all actives have a fitted effect of over 60% in size
Conditions in all cases: P. falciparum in erythrocytes, SYBR Green DNA, 72 h; series mostly up to 28.7 µM
ATS95 = test system: ATS95
Outline: (§1)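 P. falciparum-infected erythrocytes (0.3% parasitemia, 2.5% hematocrit final) were exposed to compounds for 72 h at 37 C in 5% CO2, then lysed with SYBR Green buffer overnight at room temperature; parasite DNA fluorescence was normalized to artemisinin and DMSO controls.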

C2A = test system: C2A
Outline: as §1

CP237 = test system: CP237
Outline: as §1

CP238 = test system: CP238
Outline: as §1

CP250 = test system: CP250
Outline: as §1

CP252 = test system: CP252
Outline: as §1

CP256 = test system: CP256
Outline: as §1

CP262 = test system: CP262
Outline: as §1

CP265 = test system: CP265
Outline: as §1

CP266 = test system: CP266
Outline: as §1

CP268 = test system: CP268
Outline: as §1

CP269 = test system: CP269
Outline: as §1

CP325 = test system: CP325
Outline: as §1

CP329 = test system: CP329
Outline: as §1

Dd2 = test system: Dd2
Outline: as §1

ECU = test system: ECU
Outline: as §1

GB4 = test system: GB4
Outline: as §1

P93_24 = test system: P93_24
Outline: as §1

PAD = test system: PAD
Outline: as §1

SC27B = test system: SC27B
Outline: as §1

Measured: Potency
Potency is the fitted concentration of half-maximal effect.

CCCC[C@H]1C(=O)N(c2ccccc2)N(c2ccc(O)cc2)C1=O
inactive: all assays above

CO/N=C(/C(=O)N[C@@H]1C(=O)N2C(C(=O)O)=C(C[n+]3ccc(N)n3CCO)CS[C@H]12)c1csc(N)n1
inactive: all assays above

CCCCN1CC(O)C(O)C(O)C1CO (stereo not given)
inactive: all assays above

O=c1[nH]c(=O)n(C2C[C@H](O)[C@@H](CO)O2)cc1C(F)(F)F (stereo not given in full)
inactive: all assays above

Cc1cn([C@H]2CC(F)[C@@H](CO)O2)c(=O)[nH]c1=O (stereo not given in full)
inactive: all assays above

CNC1C(O)C(OC2C(N)CC(N)C(OC3OC(CN)=CCC3N)C2O)OCC1(C)O (stereo not given)
inactive: all assays above

CC1CCC(C(C)C)C(O)C1 (stereo not given)
inactive: all assays above

CC[C@@H](C)C(N)C(=O)O (stereo not given in full)
inactive: all assays above

O=c1ccn(C2OC(COP(=O)(O)OC3C(CO)OC(n4ccc(=O)[nH]c4=O)C3O)C(O)C2O)c(=O)[nH]1 (stereo not given)
inactive: all assays above

C=C1[C@@H]2CC[C@H](C2)C1(C)C
inactive: all assays above

C[C@@H]1C(SC2Cn3cnc[n+]3C2)=C(C(=O)[O-])N2C(=O)[C@H]([C@@H](C)O)[C@@H]12 (stereo not given in full)
inactive: all assays above

CC[C@@H]1/C=C(\C)C[C@H](C)C[C@H](OC)[C@H]2O[C@@](O)(C(=O)C(=O)N3CCCC[C@H]3C(=O)O[C@H](/C(C)=C/[C@@H]3CC[C@H](Cl)[C@H](OC)C3)[C@H](C)[C@@H](O)CC1=O)[C@H](C)C[C@@H]2OC
inactive: all assays above

Cc1ccc(S(=O)(=O)NC(=O)NC(C)Cc2ccccc2)cc1 (stereo not given)
inactive: all assays above

Cc1cnc(C(=O)O)cn1
inactive: all assays above

Cc1ccc(Nc2ncccc2C(=O)O)cc1C
inactive: all assays above

CC(C)C[C@@H](NC(=O)[C@@H](Cc1ccccc1)NC(=O)c1cnccn1)B(O)O
active: ATS95 112 nM | C2A 112 nM | CP237 89.1 nM | CP238 89.1 nM | CP250 126 nM | CP252 89.1 nM | CP256 141 nM | CP262 120 nM | CP265 141 nM | CP266 379 nM | CP268 135 nM | CP269 151 nM | CP325 151 nM | CP329 120 nM | Dd2 112 nM | ECU 126 nM | GB4 120 nM | P93_24 158 nM | PAD 141 nM | SC27B 141 nM

CC12C=CC(=O)C=C1[C@@H](F)CC1C2C(O)CC2(C)C1CC[C@]2(O)C(=O)CO (stereo not given in full)
inactive: all assays above

COC(c1ccccc1)(c1ccccc1)C(Oc1nc(C)cc(C)n1)C(=O)O (stereo not given)
inactive: all assays above

CCN(CC)C(=O)Nc1ccc(OC[C@H](O)CNC(C)(C)C)c(C(C)=O)c1
inactive: all assays above

CCCCC/C(C=O)=C/c1ccccc1
inactive: all assays above

CC(=O)NC[C@@H]1CN(c2ccc(N3CCOCC3)c(F)c2)C(=O)O1
inactive: all assays above

C=C[C@H]1CN2CCC1C[C@H]2[C@H](O)c1ccnc2ccc(OC)cc12 (stereo not given in full)
active: ATS95 794 nM | C2A 1120 nM | CP237 1260 nM | CP238 1580 nM | CP250 1000 nM | CP252 891 nM | CP256 794 nM | CP262 757 nM | CP265 562 nM | CP266 1900 nM | CP268 1510 nM | CP269 1510 nM | CP325 1200 nM | CP329 1690 nM | Dd2 891 nM | ECU 251 nM | GB4 301 nM | P93_24 1000 nM | PAD 891 nM | SC27B 1000 nM

OCCN1CC(O)C(O)C(O)C1CO (stereo not given)
inactive: all assays above

CC(=O)N[C@H]1[C@H](O[C@@H]2c3ccc(c(Cl)c3)Oc3cc4cc(c3O[C@@H]3O[C@H](CO)[C@@H](O)[C@H](O)C3C)Oc3ccc(cc3Cl)C[C@H]3NC(=O)[C@@H](N)c5ccc(O)c(c5)Oc5cc(O)cc(c5)[C@H](NC3=O)C(=O)N[C@H]4C(=O)N[C@H]3C(=O)N[C@@H]2C(=O)N[C@@H](C(=O)O)c2cc(O)cc(O[C@H]4O[C@H](CO)[C@@H](O)C(O)[C@@H]4O)c2-c2cc3ccc2O)O[C@H](CO)[C@@H](O)[C@@H]1O (stereo not given in full)
inactive: all assays above

C/C1=C2/[N-]C(C(CC(N)=O)[C@@]2(C)CCC(=O)NCC(C)OP(=O)([O-])O[C@H]2[C@@H](O)[C@@H](n3cnc4cc(C)c(C)cc43)O[C@@H]2CO)[C@]2(C)N=C(/C(C)=C3N=C(/C=C4N=C1C(CCC(N)=O)C\4(C)C)[C@@H](CCC(N)=O)[C@]\3(C)CC(N)=O)[C@@H](CCC(N)=O)[C@]2(C)CC(N)=O.CC(=O)O.[Co] (stereo not given in full)
inactive: all assays above

O=C(O)CC(O)CC(O)/C=C/c1c(C2CC2)nc2ccccc2c1-c1ccc(F)cc1 (stereo not given)
inactive: all assays above

CN1[C@@H]2CC[C@@H]1CC(OC(=O)[C@H](CO)c1ccccc1)C2 (stereo not given in full)
inactive: all assays above

CC1(C)OC[C@@H]2O[C@@]3(C(=O)O)OC(C)(C)O[C@@H]3[C@@H]2O1
inactive: all assays above

C=CC1CN2CCC1CC2[C@@H](O)c1ccnc2ccc(OC)cc12 (stereo not given in full)
active: ATS95 251 nM | C2A 891 nM | CP237 891 nM | CP238 891 nM | CP250 891 nM | CP252 355 nM | CP256 891 nM | CP262 338 nM | CP265 355 nM | CP266 953 nM | CP268 536 nM | CP269 601 nM | CP325 478 nM | CP329 953 nM | Dd2 282 nM | ECU 112 nM | GB4 135 nM | P93_24 398 nM | PAD 251 nM | SC27B 891 nM

CC(O)C(N)C(=O)O (stereo not given)
inactive: all assays above

CCCCCCCCCCCCCCCC(=O)OCC(COP(=O)(O)OCC[N+](C)(C)C)OC(=O)CCCCCCCCCCCCCCC (stereo not given)
inactive: all assays above

O=C(OC[C@@H]1O[C@@](O)(COC(=O)c2cccnc2)[C@H](OC(=O)c2cccnc2)[C@H]1OC(=O)c1cccnc1)c1cccnc1
inactive: all assays above

OCCOC[C@H]1O[C@H](OCCO)[C@H](OCCO)[C@@H](OCCO)[C@@H]1OCCO (tested in a mixture with another compound)
inactive: all assays above

CC(=O)NC1[C@H]([C@H](O)[C@H](O)CO)OC(C(=O)O)=C[C@H]1N=C(N)N (stereo not given in full)
inactive: all assays above

C=C(NCc1ccccc1)c1ccccc1O
inactive: all assays above

C=CCn1c(=O)n(C2OC(CO)C(O)C2O)c2nc(N)[nH]c(=O)c21 (stereo not given)
inactive: all assays above

CC(C)(C)C(=O)OCC(=O)C1CCC2C3CCC4=CC(=O)CCC4(C)C3CCC12C (stereo not given)
inactive: all assays above

OCC1O[C@H](O[C@H]2C(O)C(O)C(O)O[C@@H]2CO)C(O)C(O)C1O (stereo not given in full)
inactive: all assays above

NC(=O)NC(CCC(=O)O)C(=O)O (stereo not given)
inactive: all assays above

C[C@H]1[C@@H](OC(=O)CCC(=O)O)OC2OC3(C)CC[C@H]4[C@H](C)CC[C@@H]1[C@@]24OO3 (stereo not given in full)
active: ATS95 5 nM | C2A 3.2 nM | CP237 6.3 nM | CP238 4.5 nM | CP250 4.5 nM | CP252 5 nM | CP256 7.1 nM | CP262 5.4 nM | CP265 2.5 nM | CP266 23.9 nM | CP268 5.4 nM | CP269 4.8 nM | CP325 6 nM | CP329 7.6 nM | Dd2 4.5 nM | ECU 2.8 nM | GB4 3 nM | P93_24 2.2 nM | PAD 5.6 nM | SC27B 5 nM

C[C@H]1OC(OC2C(O)[C@@H](O)C(OC3C(O)[C@@H](O)C(O)O[C@@H]3CO)O[C@@H]2CO)[C@H](O)C(O)C1N[C@H]1C=C(CO)[C@@H](O)[C@H](O)C1O (stereo not given in full)
inactive: all assays above
